# WT yeast gro inh: growth inhibition of WT strain, primary screen, mitochondrial fusion inhibitor project, WT and mutant strains, chemical genetic; hit rate 2.1% among 190,000; mitochondrial fusion phenotypic screen; inhibition, % at 10 µM; AID 1362, 2008; in the data active = inhibition above about 58%; tested in S. cerevisiae
# Lmaj promast: Leishmania major promastigote growth inhibition, primary screen | Leishmania major promastigotes, resazurin fluorescence viability | inhibition, % at 10 µM | hit rate 9% among 200,000 | AID 1063, 2008; in the data active = inhibition above about 50%;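 note: promastigotes grown with compound for 44 hours at 28 °C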
# Autophagy mod: autophagy modulators in MEF cells, primary screen, imaging, high-content, MEF GFP-LC3 | MEF GFP-LC3 puncta imaging; test concentration mostly 10 µM | calls only at 10 µM (by protocol) | hit rate 0.98% among 190,000;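 active = percentage of spot-positive cells more than 3 SD above its plate mean, without a fluorescence outlier flag or 80% toxicity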;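 note: spot-positive cell cutoff set from DMSO-treated cells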
# INS promoter inh: inhibitors of insulin promoter-driven GFP, primary screen, imaging, TRM-6 cells (human fetal islet line), eGFP reporter, cell count; reporter expression induced with tamoxifen; hit rate 0.9% among 130,000; inhibition, % at 2 µM;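 active = inhibition above the mean plus 3 SD, with well images judged a real hit on visual review, cut at about 60% in these data, passing the limit was not always enough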
# Ins promoter up: insulin promoter activators in MIN6 cells, imaging, high-content screening, mouse beta cells. MIN6 insulin promoter-GFP reporter; active compounds read high. z-score at 5 µM. hit rate 0.3% among 190,000. AID 1625, 2009;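 active = z-score above 3 at 5 µM with at least 500 cells counted in the well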
# Active calls of the source: *; i = inactive; ? = inconclusive; · = no result given; + = active, no number. This is a sample that favours compounds with a hit; in the whole collection about 11% have one here.
SMILES,WT yeast gro inh,Lmaj promast,Autophagy mod,INS promoter inh,Ins promoter up
O=C(NNc1cccc(Cl)n1)Nc1cccc(Cl)c1,17,97*,i,51,·
Cc1ccc(-n2cccn2)c(CN2CCCC(C(=O)c3sccc3C)C2)c1 (stereo not drawn),12,87*,i,·,-2
O=C(CCc1ccccc1)Nc1nc2c(F)cc(F)cc2s1,·,·,·,·,1.2
CCCn1c(NCc2cc(OC)ccc2OC)nc2ccccc21,-29,33,i,·,-2.1
C/C(O)=C(\N=Nc1cc(C)ccc1O)C(N)=O,-12,-11,i,·,1.3
Cc1nccn1CC(O)COc1ccccc1 (stereo not drawn),10,-6,i,-250,0.11
O=C(Nn1c(C2CCC2)nc2ccccc2c1=O)c1cccs1,7,-9,i,0,-0.02
CCn1cc(C(=O)NCc2ccc3c(c2)OCO3)c(=O)c2cc(F)c(N3CCN(C)CC3)cc21,10,79*,i,-64,-0.59
COc1ccc(NC(=O)c2ccc(-c3ccccc3C(F)(F)F)o2)cc1,67*,-7,i,5,1
Cc1cc2n(n1)C(c1ccc3c(c1)OCO3)Nc1ccccc1-2 (stereo not drawn),23,5,i,·,-2.3
CCn1c2ccccc2c2nnc(SCC(=O)NC3CCS(=O)(=O)C3)nc21 (stereo not drawn),3,1,i,0,0.22
C=CCN(c1ccc(C(=O)Nc2ccc(C)cc2)cc1)S(C)(=O)=O,-2,3,i,·,-0.1
O=S(=O)(NCc1c(Cl)cccc1Oc1ccccc1)c1ccc(F)cc1,·,·,·,·,1.1
COc1cc(C#N)ccc1OCC(=O)Nc1cccc(S(=O)(=O)N2CCCC2)c1,-11,6,i,·,-0.06
CCN(c1ccccc1)S(=O)(=O)c1ccc(OC)c(NC(=O)CNCC(C)O)c1 (stereo not drawn),5,64*,i,-9,0.81
CCCOc1ccc(C2/C(=C(\O)c3c(C)[nH]c(C(=O)OC)c3C)C(=O)C(=O)N2CCN(C)C)cc1 (stereo not drawn),6,-5,i,85*,·
S=C(NCCc1ccccc1)NCCc1ccccc1,62*,1,i,-9,-1.1
Cc1cc(C)c2nc(NNC(=O)c3cc(-c4cccs4)nc4ccccc34)sc2c1,64*,-2,i,?,3.7*
CCc1nn(CC(=O)Nc2ccc(Br)c(C)c2)c(=N)s1,16,7,i,-162,0.72
COc1ccc2cc(C(c3nnnn3C3CCCCC3)N3CCCCCC3)c3nnnn3c2c1 (stereo not drawn),·,21,i,-55,·
CC(=O)c1cc(C(=O)N2CCCC(CCC(=O)N(C)CCc3ccccn3)C2)cs1 (stereo not drawn),-2,12,i,·,-0.19
CCC(=O)Oc1ccc(NC(=O)CSCc2ccccc2)cc1,-5,-2,i,·,0.61
CC1CC(C)CN(C(=O)c2ccc(N3CC4CC(C3)c3cccc(=O)n3C4)c([N+](=O)[O-])c2)C1 (stereo not drawn),-24,56*,i,51,-0.09
Cc1cc(C(=O)NCC(=O)OC(C(=O)Nc2cc(C(F)(F)F)ccc2Cl)c2ccccc2)ccc1[N+](=O)[O-] (stereo not drawn),49,39,i,10,-0.17
Cn1c(CN2CCN(CCO)CC2)c(C#N)c2ccccc21,·,·,·,·,-0.56
SMILES,WT yeast gro inh,Lmaj promast,Autophagy mod,INS promoter inh,Ins promoter up
COc1cccc(NC(=S)NC2CC3CCCC(C2)N3C2CCCC2)c1 (stereo not drawn),-28,38,i,·,-0.34
Cc1cc(C)nc(NC(=O)c2ccc(C)c([N+](=O)[O-])c2)n1,1,-7,i,-4,0.59
O=C(CNC(=O)c1ccc(N2C(=O)c3ccccc3C2=O)cc1)OCC(=O)c1ccccc1,-1,62*,i,1,1.4
Cc1ccc(S(=O)(=O)N2CCCC(C(=O)NCCC(C)C)C2)cc1 (stereo not drawn),-11,-1,i,·,-0.05
CC1CC(NC(=O)C2(C)CC2(Cl)Cl)CC(C)(C)C1 (stereo not drawn),12,55*,i,-19,-0.17
CCOC(=O)c1cnc(-c2ccccc2)nc1N1CC(C)OC(C)C1 (stereo not drawn),12,11,i,·,-2.7
N#C[C@H]1[C@H](c2ccccc2)[C@](C#N)(C(=O)c2ccccc2)[C@@H]2C=Cc3ccccc3N21,63*,48,i,·,0.7
O=C(COc1ccc(Cl)cc1Cl)NCCC1=CCCCC1,66*,-4,i,35,0.39
CCN(CC)C(=S)SCC(=O)c1ccc(F)cc1,-22,78*,i,16,-0.05
COc1cc(-c2nc3ccccc3c(=O)n2N)cc(OC)c1OC,-13,-9,i,10,-0.69
OCCSc1nc(N2CCOCC2)nc(N2CCOCC2)n1,0,-12,i,29,-0.01
Cc1ccccc1/C(N)=N/O,1,-3,i,·,0.24
